RMI FANCM FP – inhibitors of human RMI core complex binding to FANCM MM2 | Fluorescence polarization, RMI core complex with F-MM2 peptide; stronger effect = lower value | FP signal (polarization) at 33 µM | 70,000 tested, 0.58% active; in the data active = FP signal below about 40
Each line names hits and unclear results; the compound was inactive in the other large screens; ! = not confirmed by another sample. This is one part of a sample in which hits are shown more often than they occur.

Cc1cc(-c2ccccc2)nc(SCC(=O)Nc2cccc(C(F)(F)F)c2)n1	none
N#Cc1c(-c2ccco2)c2c([nH]c1=O)-c1ccccc1OC2	RMI FANCM FP -3
Cc1cc(C(=O)Nc2nnc(-c3cc(Cl)sc3Cl)o2)on1	none
C/C(Cc1ncn(-c2cc(C)on2)n1)=N/OC(=O)Nc1ccc(Cl)cc1	none
Cc1cc(C)c2sc(N3CCN(C(=O)C4CCCCC4)CC3)nc2c1	none
C(=NCCc1ccccc1)c1ccccc1	none
c1ccc2c(c1)nc1n2CCN1	none
CCOc1ccc2c(c1)OCC(c1ccc(OC)c(OCC)c1OC)C2 (stereo not drawn)	none
CC1(C)CC2C1CCC1(C)OC1CCC2(C)O (stereo not drawn)	none
COC(=O)c1sc2ccccc2c1NC(=O)c1cc(Cl)sc1Cl	RMI FANCM FP 30
COC(=O)c1ccccc1NC(=O)CN1CCN(C(c2ccccc2)c2ccccc2)CC1	none
CCOC(=O)c1ccc(N)cc1	none
COc1ccc(/C=C2\N=C(c3ccccc3)OC2=O)cc1OC	none
Cc1cccc(S(=O)(=O)N2CC(C)OC(C)C2)c1 (stereo not drawn)	none
CC(=O)N1CCc2c(sc(NC(=O)CCSc3ccc(F)cc3)c2C#N)C1	none
O=C(c1ccc2nsnc2c1)N1CCN(C2c3ccccc3-c3ccccc32)CC1	none
Cc1ccc(C)c(S(=O)(=O)N=C2C=C(Cl)C(=O)c3ccccc32)c1	RMI FANCM FP 20
CN(C)/C=C/C(=O)c1ccc(-c2cc(Cl)cc(Cl)c2)o1	none
Cc1cc(-c2nnc(NC(=O)Cc3cccs3)o2)nn1C	none
CC1(C)CC2C1CCC1(C)OC2(C)CCC1O (stereo not drawn)	RMI FANCM FP -8
CC(=O)Oc1cccc2c1C(=O)c1c(OC(C)=O)cc(C(=O)O)cc1C2=O	RMI FANCM FP 34
CC(=C\c1ccccc1)/C=C1/SC(=Nc2ccc(F)cc2)NC1=O	none
O=C(N=Nc1c(O)[nH]c2ccc([N+](=O)[O-])cc12)c1ccncc1	none
CCn1c(=NC(=O)CSCC(=O)NC2CCCCC2)sc2cc(C(=O)OC)ccc21	none
O=C(NCCC1CCCCN1S(=O)(=O)c1cccs1)C(=O)NC1CCCCCC1 (stereo not drawn)	none
O=C(CCSc1ccc(F)cc1)Nc1cccc(-c2nc3ccccc3[nH]2)c1	none
O=S(=O)(Cc1ccc(Cl)cc1)NCc1ccsc1	none
O=C(OCC(O)CO)c1ccccc1Nc1ccnc2cc(Cl)ccc12 (stereo not drawn)	RMI FANCM FP -4!
Cc1c(C)c2c(c(C)c1O)CCC(C)(CN1CCN(c3cc(N4CCCC4)nc(N4CCCC4)n3)CC1)O2 (stereo not drawn)	none
COc1ccc(CC(=O)N2CCN=C2SCc2ccccc2Cl)cc1OC	none
COCC(=O)N1CCCc2ccc(NS(=O)(=O)Cc3cccc(C)c3)cc21	none
Cc1ccc(C)c(S(=O)(=O)N=C2C=C(SCC(=O)O)C(=O)c3ccccc32)c1	none
O=C1c2cccc3cc([N+](=O)[O-])cc(c23)C(=O)N1CCCN1CCOCC1	RMI FANCM FP 17
CCC(CO)Nc1ccnc2c1c(=O)n(C)c(=O)n2C (stereo not drawn)	none
COCCN1CCCc2ccc(NS(=O)(=O)c3cccc(C)c3)cc21	none
Cc1ccc(C(=O)NCC(c2ccsc2)N2CCCC2)cc1C (stereo not drawn)	none
O=C(Nc1cccs1)N1CCn2cccc2C1c1ccc(F)cc1 (stereo not drawn)	RMI FANCM FP 15
NC(=O)SCC(=NS(=O)(=O)c1ccc(Cl)cc1)Nc1cccc2ccccc12	RMI FANCM FP 30
COc1ccc(NC(=O)CO)cc1	none
NC[C@@H]1O[C@H](O[C@@H]2[C@@H](CO)OC(O[C@@H]3[C@@H](O)[C@H](N)C[C@H](N)[C@H]3O[C@H]3O[C@H](CO)[C@@H](O)[C@H](O)[C@H]3N)[C@@H]2O)[C@H](N)[C@@H](O)[C@@H]1O (stereo partly drawn)	none
O=C1c2ccc3ccccc3c2-c2cccc3cccc1c23	none
O=Cc1ccc([N+](=O)[O-])s1	none
NC(=O)C1Cc2ccccc2N1C(=O)C1CC1 (stereo not drawn)	none
Cc1cc(N/N=C\c2ccco2)c([N+](=O)[O-])cc1[N+](=O)[O-]	none
O=C(CCc1nc2sc3c(c2c(=O)[nH]1)CCCCC3)N1CCN(Cc2ccc3c(c2)OCO3)CC1	RMI FANCM FP 28
COCCCN1C(=O)C(CC(=O)Nc2ccc(F)cc2)SC1=NS(=O)(=O)c1ccccc1 (stereo not drawn)	none
Cc1cccc(Cn2c(Sc3nnc(C)s3)nc3c2c(=O)[nH]c(=O)n3C)c1	none
O=C(CSc1ncccn1)Nc1ncc(Cc2cccc([N+](=O)[O-])c2)s1	none
CC(/C=C1\SC(=S)N(CC(=O)N2c3ccccc3Sc3ccccc32)C1=O)=C\c1ccccc1	none
CCOc1ccccc1C(=O)Nc1ccc(-c2nc3cccnc3s2)cc1	none
CC1(C)CC(=O)c2cc3c(N)c(C(=O)NCc4ccco4)sc3nc2C1	none
O=C(CSc1nc2c(c(=O)n1-c1ccc([N+](=O)[O-])cc1)SCC2)N1CCCc2ccccc21	RMI FANCM FP 24
Clc1ccc(COc2cccc3ccc(N4CCOCC4)nc23)cc1	none
COCCCn1c(=O)c2ccccc2n(Cc2nc(-c3cccc(C(F)(F)F)c3)no2)c1=O	none
